Source: PubChem BioAssay (NCATS)
Where “and” joins values, the source holds several entries; their conditions need not be identical. Equal values may be shown once. Inconclusive results are not listed. Calls of active or inactive are those of the source. Unless noted, the call rests on the fitted dose curve; in most records, active means well fitted curve in either direction with a large enough effect (not every such curve was filed as active); inconclusive means small, poorly fitted or top-dose-only effect, or another doubt; inactive means flat fitted curve, though single readings scatter.

Tests used:
[1] = Stat Signaling Pathway (AID 446); conditions: ME-180 (cervical carcinoma) SIE beta-lactamase reporter, IL-6 stimulated, 5 h; at 38 µM (top of the series) unless noted;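 further: ME-180 cervical cancer cells given 40 pM IL-6 alongside compound; SIE-controlled beta-lactamase reporter measured as 460/530 nm FRET emission ratio; on the % scale 0 is the no-effect control and ±100 the full control effect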
Method in brief: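 Normalization used AC90 stimulation (300 pM IL-6) and AC90 inhibition (125 nM pan-JAK inhibitor at 40 pM IL-6). The underlying signal is SIE-driven beta-lactamase in ME-180 cells after 5 h IL-6 exposure with compound.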

[2] = molecular target: Glucocorticoid receptor (Homo sapiens) (UniProt P04150); assay: GR-GFP Redistribution (AID 450;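 active means compounds whose dose series gives a full or clear partial fitted curve of increased nuclear translocation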; further: potency means the concentration at half of the fitted maximal effect); conditions: U2OS GR-GFP nuclear translocation, laser cytometry, 2 h
[3] = molecular target: Glucocorticoid receptor (Homo sapiens) (UniProt P04150); assay: GR-EFC Redistribution (AID 451; calls by dose curve; further: potency means the concentration at half of the fitted maximal effect); conditions: CHO-K1 GR-EFC translocation, beta-gal luminescence, 2 h
Method in brief: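 Translocation of GR-ED fusion to nuclear EA restores b-gal, read by luminescence after 1 h room-temperature detection. Engineered CHO-K1 biosensor cells, 1,000/well, exposed 2 h at 37 C to titrations up to 46 uM final.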

[4] = molecular target: Mitogen-activated protein kinase 10 (Mus musculus) (UniProt Q61831); assay: JNK3 AlphaScreen Assay (AID 530);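 further: kinase came from lysate of stimulated human HepG2 cells; signal reports phosphorylation of biotinylated GST-cJun 1-79 at Ser73 with 10 µM ATP; on the % scale 0 is the no-effect control and ±100 the full control effect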
Method in brief: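 qHTS titrations with 15 min compound pre-incubation before adding ATP (10 uM final). Read-out: AlphaScreen of Ser73-phosphorylated biotin-GST-cJun using HepG2 lysate JNK3 activated by IL-1β and TNFα.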

[5] = molecular target: 3',5'-cyclic-AMP phosphodiesterase 4B (Homo sapiens) (UniProt Q07343); assay: qHTS Assay for Inhibitors of PDE-IV (AID 607; active means well fitted activation curve with a large enough effect in the main read-out, with a control signal flat, not every such curve was filed as active; further: potency means the concentration at half of the fitted maximal effect)
Method in brief: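 HEK293 ACTOne cells with CNG channel (1000/well), endogenous PDE4; membrane potential dye, compounds up to 22.9 uM final. Fluorescence Ex 535/Em 590; RO 20-1724 (100 uM final) as reference.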

[6] = Cell Viability - N2a (AID 540; active means well fitted curve in the direction sought with a large enough effect; an effect the other way counts as inactive or inconclusive;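 further: cells exposed to compound for 40 h at 37 °C; plate controls were DMSO alone for no effect and tamoxifen control for full effect; nearly all actives have a fitted effect of over 45% in size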); conditions: N2a mouse neuroblastoma cell viability; activity change, negative = cytotoxicity: at 92.2 µM (top of the series)
Method in brief: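 Cytotoxicity was scored as loss of cellular ATP in N2a cells, a mouse neuroblastoma line. Compounds are applied in a qHTS concentration series for 40 hr at 37 °C.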

[7] = Cell Viability - HUV-EC-C (AID 542; active means well fitted curve in the direction sought with a large enough effect; an effect the other way counts as inactive or inconclusive;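 further: cells exposed to compound for 40 hours; on the % scale 0 is the no-effect control and ±100 the full control effect; nearly all actives have a fitted effect of over 35% in size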)
Method in brief: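 Cells were seeded at 1000 per well and incubated 5 hr at 37 °C before compound addition. After 40 hr at 37 °C, CellTiter-Glo reagent was added for 20 min and luminescence read. AC50 values came from Hill-equation modelling.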

[8] = Cell Viability - H-4-II-E (AID 543; active means well fitted curve in the direction sought with a large enough effect; an effect the other way counts as inactive or inconclusive;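 further: cells exposed to compound for 40 hours; on the % scale 0 is the no-effect control and ±100 the full control effect; nearly all actives have a fitted effect of over 35% in size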)
Method in brief: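 Cells seeded at 1500 per well and rested 5 hr; compounds added; 40 hr incubation at 37 °C; CellTiter-Glo added, 20 min at room temperature; luminescence read. Hill-equation fits gave AC50.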

[9] = Cell Viability - SH-SY5Y (AID 544; active means well fitted curve in the direction sought with a large enough effect; an effect the other way counts as inactive or inconclusive;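 further: cells exposed to compound for 40 hours; 0% = DMSO alone and -100% = 100 µM tamoxifen; nearly all actives have a fitted effect of over 55% in size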)
Method in brief: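 Cells were plated at 1500 per well and allowed 5 hr at 37 °C. Compounds were added across a concentration range and incubated 40 hr at 37 °C. CellTiter-Glo was added for 20 min at room temperature before luminescence reading.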

[10] = Cell Viability - Mesenchymal (AID 546; active means well fitted curve in the direction sought with a large enough effect; an effect the other way counts as inactive or inconclusive;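 further: cells exposed to compound for 40 hours before reading; 0% = DMSO only and -100% = 100 µM tamoxifen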)
Method in brief: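 CellTiter-Glo luminescence (intracellular ATP, 20 min room temperature) after 40 hr compound exposure at 37 °C of 1000 glomerulus-derived human kidney mesenchymal cells/well; AC50 values obtained by fitting qHTS concentration-response data to the Hill equation.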

[11] = Cellular Toxicity (caspase-3) HepG2 (AID 654; active means well fitted curve in the direction sought with a large enough effect; an effect the other way counts as inactive or inconclusive;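 further: cells exposed to compound for 16 hours before reading; 0% = DMSO alone and 100% = caspase signal from 100 µM tamoxifen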)
Method in brief: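 Caspase 3/7 activation in HepG2 is measured as rising luminescence after a 16 hr treatment at 37 °C. Values are scaled between DMSO basal and 100 uM tamoxifen, and AC50 is fitted with the Hill equation.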

[12] = Cellular Toxicity (caspase-3) Jurkat (AID 655; active means well fitted curve in the direction sought with a large enough effect; an effect the other way counts as inactive or inconclusive;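 further: cells exposed to compound for 16 h at 37 °C before reading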)
Method in brief: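 5000 Jurkat cells/well; compound 16 hr, 37 °C; Caspase-Glo 3/7 added, 20 min RT; luminescence read. Norm: DMSO = 0%, tamoxifen 100 uM = 100%. AC50, Hill model.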

[13] = Cellular Toxicity (caspase-3) HUV-EC-C (AID 656; active means well fitted curve in the direction sought with a large enough effect; an effect the other way counts as inactive or inconclusive;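 further: 0% = DMSO basal and 100% = 100 µM tamoxifen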)
Method in brief: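 qHTS; HUV-EC-C, 1000 cells/well; 5 hr settle, 16 hr cmpd, 37°C; Caspase-Glo 3/7, 20 min RT; luminescence. Norm: DMSO = 0%, tamoxifen 100 uM = 100%. Hill-fit AC50.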

[14] = Cellular Toxicity (caspase-3) SHSY5Y (AID 657; active means well fitted curve in the direction sought with a large enough effect; an effect the other way counts as inactive or inconclusive;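 further: cells exposed to compound for 16 hours at 37 °C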)
Method in brief: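 qHTS, SH-SY5Y, 1500 cells/well, 5 h pre-incubation 37 °C; compound 16 h 37 °C; Caspase-Glo 3/7 1 h RT; luminescence. Norm.: DMSO = 0, 10 uM staurosporine = 100%. Hill fit → AC50.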

[15] = Cellular Toxicity (caspase-3) BJ (AID 658; active means well fitted curve in the direction sought with a large enough effect; an effect the other way counts as inactive or inconclusive;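 further: cells exposed to compound for 16 hours; 0% = DMSO basal and 100% = 10 µM staurosporine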); conditions: Potency: caspase-3 activation
Method in brief: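 Caspase-Glo 3/7 luminescence, read 1 hr after reagent at room temperature, in normal BJ fibroblasts exposed 16 hours at 37 °C. AC50 values from Hill-equation concentration-response, scaled between DMSO basal and 10 uM staurosporine as 100%.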

[16] = Cellular Toxicity (caspase-3) MRC-5 (AID 659; active means well fitted curve in the direction sought with a large enough effect; an effect the other way counts as inactive or inconclusive;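 further: 0% = DMSO basal and 100% = 10 µM staurosporine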); conditions: Potency: caspase-3 activation
Method in brief: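 Luminescent Caspase-Glo 3/7 read-out (1 h, room temperature) after a 16 h, 37 °C compound exposure of MRC-5 lung fibroblasts at 1500 cells/well. Concentration-response AC50 from Hill equation; 0% DMSO, 100% 10 uM staurosporine.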

[17] = Cellular Toxicity (caspase-3) Mesangial (AID 660; active means well fitted curve in the direction sought with a large enough effect; an effect the other way counts as inactive or inconclusive;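 further: combined caspase 3 and 7 activity read by Caspase-Glo luminescence; cells exposed to compound for 16 h before the caspase read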)
Method in brief: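 Seed cells derived from normal human renal glomeruli, incubate 5 h, add compounds across concentrations and incubate 16 h at 37 °C. Caspase 3/7 activation is then quantified by luciferase light, with AC50 derived by Hill modeling.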

[18] = Cellular Toxicity (caspase-3) H-4-II-E (AID 663; active means well fitted curve in the direction sought with a large enough effect; an effect the other way counts as inactive or inconclusive;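 further: cells exposed to compound for 16 hr before readout; 0% = DMSO basal and 100% = 100 µM tamoxifen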)
Method in brief: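 Caspase 3/7 activation measured by luminescent aminoluciferin substrate cleavage after 16 hr compound treatment of H-4-II-E cells in complete medium. Increase normalized between DMSO (basal) and 100 uM tamoxifen (100%); Hill-equation AC50 from concentration-response.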

[19] = Cellular Toxicity (caspase-3) Hek293 (AID 664; active means well fitted curve in the direction sought with a large enough effect; an effect the other way counts as inactive or inconclusive;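 further: cells exposed to compound for 16 h at 37 °C before readout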)
Method in brief: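 qHTS, HEK293 (human embryonic kidney), 16 h cpd exposure in complete medium. Caspase-3/7 activation = luminescence increase; normalized to DMSO/100 uM tamoxifen; Hill-fit AC50.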

[20] = Cell Viability - NIH 3T3 (AID 541; active means well fitted curve in the direction sought with a large enough effect; an effect the other way counts as inactive or inconclusive;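 further: cells exposed to compound for 40 hours; plate controls were DMSO alone for no effect and tamoxifen positive control for full effect; nearly all actives have a fitted effect of over 25% in size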); conditions: NIH 3T3 cell viability, qHTS; activity change, negative = cytotoxicity: at 92.2 µM (top of the series)
Method in brief: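 Cells seeded at 1000/well, rested 5 hr at 37 °C, then dosed and incubated 40 hr at 37 °C. CellTiter-Glo added, 20 min room temperature, luminescence read. AC50 by Hill fit.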

Sequence of Glucocorticoid receptor (Homo sapiens) (P04150 whole entry, looked up, the tested form may be a part): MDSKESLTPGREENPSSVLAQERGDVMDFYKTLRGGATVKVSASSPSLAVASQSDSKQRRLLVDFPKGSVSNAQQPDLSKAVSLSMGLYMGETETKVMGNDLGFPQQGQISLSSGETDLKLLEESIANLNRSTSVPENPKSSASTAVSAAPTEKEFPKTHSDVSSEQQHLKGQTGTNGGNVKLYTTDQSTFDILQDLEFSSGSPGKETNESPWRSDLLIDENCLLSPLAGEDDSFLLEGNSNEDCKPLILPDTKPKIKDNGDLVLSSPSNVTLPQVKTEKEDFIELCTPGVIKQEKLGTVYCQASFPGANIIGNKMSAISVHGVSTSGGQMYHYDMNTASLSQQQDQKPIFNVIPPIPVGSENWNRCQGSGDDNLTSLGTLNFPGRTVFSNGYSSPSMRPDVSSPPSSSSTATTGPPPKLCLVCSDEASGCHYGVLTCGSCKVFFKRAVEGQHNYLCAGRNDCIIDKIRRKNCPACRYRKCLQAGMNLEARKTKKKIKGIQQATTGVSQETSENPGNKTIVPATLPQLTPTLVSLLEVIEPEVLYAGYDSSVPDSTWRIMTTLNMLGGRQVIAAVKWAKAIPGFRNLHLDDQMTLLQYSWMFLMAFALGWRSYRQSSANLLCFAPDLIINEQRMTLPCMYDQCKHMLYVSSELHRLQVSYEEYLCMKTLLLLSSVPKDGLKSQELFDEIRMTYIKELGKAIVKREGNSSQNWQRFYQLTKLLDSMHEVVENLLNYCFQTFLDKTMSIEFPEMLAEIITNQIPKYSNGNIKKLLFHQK
Sequence of 3',5'-cyclic-AMP phosphodiesterase 4B (Homo sapiens) (Q07343 whole entry, looked up): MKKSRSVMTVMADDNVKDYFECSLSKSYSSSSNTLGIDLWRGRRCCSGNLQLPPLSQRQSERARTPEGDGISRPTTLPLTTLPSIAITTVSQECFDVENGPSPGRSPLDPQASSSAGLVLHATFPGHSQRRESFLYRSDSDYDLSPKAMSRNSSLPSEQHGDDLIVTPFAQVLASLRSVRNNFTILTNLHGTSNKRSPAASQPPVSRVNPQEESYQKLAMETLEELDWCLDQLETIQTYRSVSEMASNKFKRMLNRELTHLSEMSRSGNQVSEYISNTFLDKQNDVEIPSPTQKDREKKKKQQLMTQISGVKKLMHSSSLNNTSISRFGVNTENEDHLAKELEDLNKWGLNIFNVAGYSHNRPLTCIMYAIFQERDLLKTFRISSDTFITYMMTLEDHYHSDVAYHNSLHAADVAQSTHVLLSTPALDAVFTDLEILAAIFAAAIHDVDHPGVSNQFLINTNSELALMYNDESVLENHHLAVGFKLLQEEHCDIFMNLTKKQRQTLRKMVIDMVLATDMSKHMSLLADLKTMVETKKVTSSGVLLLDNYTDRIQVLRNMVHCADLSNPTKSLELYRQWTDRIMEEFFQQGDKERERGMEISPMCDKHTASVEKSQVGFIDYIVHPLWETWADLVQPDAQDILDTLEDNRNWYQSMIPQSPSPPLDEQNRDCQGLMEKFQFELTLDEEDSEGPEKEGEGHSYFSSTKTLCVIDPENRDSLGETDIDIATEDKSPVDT

NCCCP(=O)(O)O
inactive: activity, negative = inhibition [1] 26.4% | Potency [2] > 46 µM | Potency [3] > 46 µM | outcome [4] | Potency [5]

CN1[C@@H]2CC[C@H]1CC(OC1c3ccccc3CCc3ccccc31)C2 (stereo not given in full)
inactive: activity, negative = inhibition [1] 5.86% [at 17.2 µM] | Potency [2] > 20.6 µM | Potency [3] > 20.6 µM | outcome [4]

COc1ccc2[nH]c3c(c2c1)CCNC3
inactive: activity, negative = inhibition [1] 9.97% | Potency [2] > 46 µM | Potency [3] > 46 µM | outcome [4] | Potency [5]

CN1[C@@H]2CC[C@H]1CC(OC(=O)C1C=Nc3ccccc31)C2 (stereo not given in full)
inactive: activity, negative = inhibition [1] 3.6% [at 17.2 µM]

Cc1cc(C)cc(C(=O)OC2C[C@H]3CC[C@@H](C2)N3C)c1 (stereo not given in full)
inactive: Potency [2] > 46 µM | Potency [3] > 46 µM | outcome [4]

Cc1sc2ccccc2c1CC1=NCCN1
inactive: Potency [2] > 46 µM | Potency [3] > 46 µM | outcome [4] | Potency [5]

C[N+]1(C)CCc2cc3c(cc2[C@H]1[C@@H]1OC(=O)c2c1ccc1c2OCO1)OCO3
inactive: Potency [2] > 20.6 µM

CN1CCc2cc(O)cc3c2[C@H]1Cc1ccc(O)c(O)c1-3
inactive: activity, negative = inhibition [1] -18.2% | Potency [2] > 46 µM | Potency [3] > 46 µM | Potency [5]

NNC(=O)c1ccc(O)cc1
inactive: activity, negative = inhibition [1] 13.1% | Potency [2] > 46 µM | Potency [3] > 46 µM | Potency [5]

NCCc1ccc(S(=O)(=O)F)cc1
inactive: Potency [2] > 46 µM | Potency [3] > 46 µM | outcome [4] | Potency [5]

N#CC(C#N)=Cc1cc(O)c(O)c(O)c1
inactive: activity, negative = inhibition [1] 2.4% | Potency [2] > 46 µM | Potency [3] > 46 µM | Potency [5]

CCCN(CCC)CCc1ccc(O)c(O)c1
inactive: activity, negative = inhibition [1] -14.3% | Potency [2] > 46 µM | Potency [3] > 46 µM | outcome [4] | Potency [5]

CC(C)(C)c1cc(C=C(C#N)C#N)cc(C(C)(C)C)c1O
inactive: Potency [2] > 46 µM | Potency [3] > 46 µM | outcome [4]

Clc1cc(I)cc(Cl)c1NC1=NCCN1
inactive: activity, negative = inhibition [1] -14.2% | Potency [2] > 46 µM | Potency [3] > 46 µM | Potency [5]

CN1CCc2cccc(Cl)c2CC1
inactive: activity, negative = inhibition [1] 15.3% | Potency [2] > 46 µM | Potency [3] > 46 µM | Potency [5]

CCC(=O)O[C@@](Cc1ccccc1)(c1ccccc1)[C@@H](C)CN(C)C
inactive: activity, negative = inhibition [1] 5.74% [at 17.2 µM] | outcome [4]

CNC(=O)OCC[N+](C)(C)C
inactive: Potency [2] > 46 µM | Potency [3] > 46 µM | outcome [4]

CCCn1c(=O)c2[nH]c(C3CCCC3)nc2n(CCCOC(=O)c2ccc(S(=O)(=O)F)cc2)c1=O
active: Potency [5] 1.26 µM
inactive: activity, negative = inhibition [1] -25.7% | Potency [2] > 46 µM | Potency [3] > 46 µM

C[N+](C)(C)CC#CCN1CCCC1=O
inactive: Potency [2] > 46 µM | Potency [3] > 46 µM | outcome [4]

CC(=O)NBr
inactive: Potency [2] > 46 µM | Potency [3] > 46 µM | outcome [4] | Potency [5]

C[N+]1(C)[C@@H]2CC[C@H]1CC(OC(=O)c1c[nH]c3ccccc13)C2 (stereo not given in full)
inactive: Potency [2] > 46 µM | Potency [3] > 46 µM | outcome [4] | Potency [5]

NC(=O)COc1c(F)cc(SCCNS(=O)(=O)c2ccccc2)cc1F
inactive: Potency [2] > 46 µM | Potency [3] > 46 µM | outcome [4] | Potency [5]

N[C@@H](Cn1oc(=O)[nH]c1=O)C(=O)O
inactive: Potency [2] > 46 µM | Potency [3] > 46 µM | outcome [4]

C[C@H](N)CN1CCc2ccc(Br)cc21
inactive: activity, negative = inhibition [1] -29.5% | Potency [2] > 46 µM | Potency [3] > 46 µM | Potency [5]

CCN(CCCl)Cc1ccccc1Br
inactive: Potency [2] > 46 µM | Potency [3] > 46 µM | outcome [4] | Potency [5]

c1ccc2c(c1)[I+]c1ccccc1-2
inactive: Potency [2] > 46 µM | Potency [3] > 46 µM | outcome [4] | Potency [5]

c1ccc2cc(CC3=NCCN3)ccc2c1
inactive: activity, negative = inhibition [1] -3.81% | outcome [4] | Potency [5]

O=S(=O)(O)c1cc(O)ccc1O
inactive: activity, negative = inhibition [1] 11.9% [at 17.2 µM] | Potency [2] > 20.6 µM | Potency [3] > 20.6 µM | outcome [4] | Potency [5]

C[C@@H](Cc1ccccc1)NCCC(c1ccccc1)c1ccccc1
inactive: activity, negative = inhibition [1] -3.28% [at 17.2 µM] | outcome [4]

CCS(=O)(=O)Nc1cccc(C(=C2CCCCC2)c2cnc[nH]2)c1
inactive: activity, negative = inhibition [1] -26.3% | Potency [2] > 46 µM | Potency [3] > 46 µM | outcome [4] | Potency [5]

CCC1(C)CC(=O)NC(=O)C1
inactive: activity, negative = inhibition [1] -0.442% [at 17.2 µM] | Potency [2] > 20.6 µM | Potency [3] > 20.6 µM | outcome [4] | Potency [5]

O=S1(=O)N(CCN2CC=C(c3c[nH]c4cc(F)ccc34)CC2)c2cccc3c2N1CCC3
inactive: activity, negative = inhibition [1] 22.3% | Potency [2] > 46 µM | Potency [3] > 46 µM | outcome [4] | Potency [5]

O=C1C=CC(=O)C=C1
inactive: activity, negative = inhibition [1] -5.57% | outcome [4] | Potency [6] | Potency [7] | Potency [8] | Potency [9] | Potency [10] | Potency [5] | outcome [11] | Potency [12] | outcome [13] | outcome [14] | Potency [15] | Potency [16] | outcome [17] | outcome [18] | outcome [19]

O=c1ccc2[nH]cc(C3=CCNCC3)c2[nH]1
inactive: Potency [2] > 46 µM | Potency [3] > 46 µM | outcome [4] | Potency [5]

C[N+](C)(C)CC#CCOC(=O)Nc1cccc(Cl)c1
inactive: activity, negative = inhibition [1] -8.8% | Potency [2] > 46 µM | Potency [3] > 46 µM | outcome [4] | Potency [5]

NC(N)=NOCC[C@H](N)C(=O)O
inactive: activity, negative = inhibition [1] 4.59% [at 17.2 µM] | Potency [2] > 46 µM and > 20.6 µM | Potency [3] > 46 µM and > 20.6 µM | outcome [4] | Potency [5]

COc1ccc2[nH]cc(CCN)c2c1
inactive: activity, negative = inhibition [1] -1.18% | Potency [2] > 46 µM | Potency [3] > 46 µM | outcome [4] | Potency [5]

CCCN(CCC)C1Cc2cc(OC)c(OC)cc2C1
inactive: activity, negative = inhibition [1] 21.3% | Potency [2] > 46 µM | Potency [3] > 46 µM | outcome [4] | Potency [5]

O=Cc1ccco1
inactive: Potency [6] | Potency [20] | Potency [7] | Potency [8] | Potency [9] | Potency [10] | outcome [11] | Potency [12] | outcome [13] | outcome [14] | Potency [15] | Potency [16] | outcome [17] | outcome [18] | outcome [19]
